Bioassay records as filed in PubChem.
Shown are actives, neighbours in structure and some others; about 2.5% of the full set was active somewhere.
HDAC3 inh: human HDAC3 inhibition; O15379; recombinant HDAC3, fluorogenic peptide/trypsin coupled, fluorescence; inhibition, % at 8.3 µM; 320,000 tested, 0.15% active; in the data active = inhibition above about 26%, passing the limit was not always enough; inconclusive = no clear call, values can overlap the other calls
PHOSPHO1 inh: inhibitors of human PHOSPHO1 phosphatase; Q8TCT1; recombinant PHOSPHO1, absorbance phosphatase assay; inhibition, % at 13.3 µM; 290,000 tested, 1.1% active; in the data active = inhibition above about 60%
Target sequence (Q8TCT1 whole entry, looked up): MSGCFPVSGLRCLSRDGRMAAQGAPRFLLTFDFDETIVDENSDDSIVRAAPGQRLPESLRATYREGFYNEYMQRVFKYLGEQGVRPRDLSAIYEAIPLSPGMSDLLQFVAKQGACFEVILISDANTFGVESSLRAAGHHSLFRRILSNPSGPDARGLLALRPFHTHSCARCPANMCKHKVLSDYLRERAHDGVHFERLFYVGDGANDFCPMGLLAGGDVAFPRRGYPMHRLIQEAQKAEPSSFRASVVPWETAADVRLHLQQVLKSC
p97 inhibitor: blocks human p97 ATPase activity; P55072; recombinant p97 ATPase, Kinase-Glo ATP luminescence, 3 h; inhibition, % at 8 µM; 220,000 tested, 0.42% active; in the data active = inhibition above about 15%;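 note: 0% = DMSO vehicle and 100% = wells lacking enzyme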
G6PDH counter: counter-screen for G6PDH assay hits: L. mesenteroides G6PDH inhibition | inhibition, % at 5 µM | 200,000 tested, 0.12% active | Purified L. mesenteroides G6PDH, diaphorase/resazurin coupled fluorescence, 45 min; in the data active = inhibition above about 50%
UBC9 SUMO inh: blocks human SUMOylation mediated by UBC9; P63279; HTRF SUMOylation assay, SAE1/SAE2 + UBC9, in vitro; inhibition, % at 35 µM; 290,000 tested, 0.36% active; AID 2006; in the data active = inhibition above about 50%, passing the limit was not always enough; inconclusive = no clear call, values can overlap the other calls
PfM18AAP inh-1: blocks P. falciparum M18 aspartyl aminopeptidase. recombinant PfM18AAP, H-Glu-NHMec fluorogenic cleavage. inhibition, % at 7.35 µM. 290,000 tested, 1.2% active;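 active = inhibition above the campaign mean inhibition over all tested compounds plus 3 SD, cut at about 28% in these data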;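 note: 0% = plate median of test compound wells and 100% = 2 mM ZnCl2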
PfM18AAP inh-2: confirmation of Plasmodium falciparum M18 aspartyl aminopeptidase inhibitors; shares compounds with PfM18AAP inh-1; recombinant PfM18AAP, H-Glu-NHMec fluorogenic cleavage; inhibition, % at 7.35 µM; 2,400 tested, 28% active; AID 2170;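 active = mean inhibition over replicate wells above the hit cutoff set for the earlier primary screen, cut at about 29% in these data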;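 note: 0% = median of test compound wells and 100% = 2 mM ZnCl2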
CTSL1 counter: counter-screen for PFM18AAP inhibitors: confirmation of human cathepsin L inhibitors | shares compounds with PfM18AAP inh-1 | 2,400 tested, under 10 active | inhibition, % at 5.96 µM | purified cathepsin L1, Z-Leu-Arg-MCA fluorescence | AID 2178;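 active = average inhibition across replicates above the hit cutoff set in the earlier primary screen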;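 note: 0% = median of test compound wells and 100% = Z-Phe-Ala-diazomethylketone 1 µM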
Target sequence (P07711 whole entry, looked up): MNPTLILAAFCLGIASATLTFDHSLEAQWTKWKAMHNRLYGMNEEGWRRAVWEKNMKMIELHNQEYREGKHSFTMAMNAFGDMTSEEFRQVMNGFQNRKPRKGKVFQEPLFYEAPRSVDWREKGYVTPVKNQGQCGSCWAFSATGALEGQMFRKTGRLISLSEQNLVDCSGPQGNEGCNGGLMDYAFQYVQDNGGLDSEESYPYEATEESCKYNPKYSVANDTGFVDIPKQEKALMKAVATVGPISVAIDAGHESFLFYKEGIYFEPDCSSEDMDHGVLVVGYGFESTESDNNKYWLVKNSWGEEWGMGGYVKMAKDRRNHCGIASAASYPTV
* = called active by the depositor; ? = inconclusive; . = no result shown.

SMILES	HDAC3 inh	PHOSPHO1 inh	p97 inhibitor	G6PDH counter	UBC9 SUMO inh	PfM18AAP inh-1	PfM18AAP inh-2	CTSL1 counter
O=C(NC(=S)Nn1cnnc1)c1cccc(Br)c1	-4	33	-4	6	-2	69*	87*	1
CC1(C(=O)Nc2cccc(-n3cnnn3)c2)Cc2ccccc2C(=O)O1 (centres undefined)	2	.	.	.	.	.	.	.
COc1ccc([C@@]2(C(C)C)ON(c3ccccc3C(F)(F)F)C2=O)cc1	7	.	.	.	.	.	.	.
NS(=O)(=O)c1ccc(NC(=S)N2CCN(C(=O)C3CCCO3)CC2)cc1 (centres undefined)	-2	-57	.	.	1	47*	1	1
Cc1cc(NC(=O)c2cc(-c3cccc(OCC(C)C)c3)nc3ccccc23)no1	-5	3	.	.	-1	0	.	.
CCCNC(=S)Nc1ccc(S(N)(=O)=O)cc1	-1	31	3	4	0	6	.	.
O=C1c2cccc3cccc(c23)C(=O)N1OS(=O)(=O)c1ccccc1	2	-14	-7	-11	13	-10	.	.
Cc1ccccc1CNS(=O)(=O)c1c(C)[nH]c(C)c1C(=O)N1CCCCC1	-1	32	.	.	8	9	.	.
O=C(CSc1nc2ccccc2n1CCc1ccccc1)c1ccc(O)c(O)c1	.	-54	9	14	65*	44*	11	-3
Nn1cnnc1N/N=C/c1ccc(F)cc1	1	30	.	.	14	42*	-21	-2
O=C(O)c1ccccc1C(=O)Nn1cnnc1	-12	20	.	.	10	37*	36*	-2
Cc1ccc(NS(=O)(=O)c2cc(NC(=O)c3ccc4c(c3)NC(=O)CS4)ccc2C)c(C)c1	2	4	1	9	-8	48*	-5	1
CN1C(=O)N(c2cccc3ccccc23)C(n2cncn2)C1(C)C (centres undefined)	7	2	1	3	-29	81*	77*	-1
FC(F)(F)c1cc(-c2ccc3c(c2)OCO3)nc(NCc2ccco2)n1	-2	4	4	0	9	37*	-30	1
CCOc1ccc(S(=O)(=O)Nc2ncn[nH]2)cc1	2	26	.	.	8	46*	33*	-5
COc1ccc(C(=O)N2CCC(n3nccc3NC(=O)C3CC3)CC2)cc1F	-1	43	.	.	4	6	.	.
Cc1ccc(Nc2nc(-c3ccc(F)cc3)cs2)nc1	-1	45	.	.	-13	-3	.	.
O=C1CCCC/C1=C\Nc1ccc(C(=O)O)c(O)c1	3	32	5	.	17	33*	-19	2
CNC(=S)NNC(=O)c1cccs1	-5	18	3	.	22	38*	14	1
CN=c1scc(-c2ccc(OC)cc2)n1/N=C(\C)c1cccnc1	7	16	4	-5	3	11	.	.
CC1(C)OC(=O)C(=Cc2ccc(-c3ccc(Cl)c(C(=O)O)c3)o2)C(=O)O1	9	-9	10	2	16	16	.	.
C#CCOc1ccc(/C=C2/C(=O)ON=C2C)cc1Br	6	34	.	.	-6	22	.	.
CCOC(=O)NC1(NC(C)C)Oc2ccccc2O1	1	18	0	14	-11	80*	-2	-5
Cc1ccc(OCc2n[nH]c(=S)n2Cc2ccccc2)cc1	-11	-59	7	13	-6	-1	.	.
CCOC(=O)c1sc(NNC(=O)c2ccc(C)cc2)nc1C	-4	33	7	.	-9	37*	8	-1
SMILES	HDAC3 inh	PHOSPHO1 inh	p97 inhibitor	G6PDH counter	UBC9 SUMO inh	PfM18AAP inh-1	PfM18AAP inh-2	CTSL1 counter
CN1/C(=C\C(=O)CSc2ncn[nH]2)C(C)(C)c2ccccc21	2	1	-4	14	13	66*	16	2
Cc1cc(C)cc(Nc2ccc(C(=O)O)cc2N)c1	-23	-16	2	3	26	41*	-21	-3
CSc1ccc(C(=S)N2CCN(Cc3ccccc3)CC2)cc1	7	48	-1	1	-1	41*	10	3
CNC(=S)Nc1ccc(N2CCCC2)c(S(=O)(=O)Nc2ccc(OC)cc2)c1	-2	.	.	.	.	.	.	.
Cn1c(-c2ccc(F)cc2)cnc1SCC(=O)Nc1ccccc1	5	-3	-3	18	-2	6	.	.
CC(C)[C@H](NC(=O)c1ccc(Cl)cc1Cl)C(=O)NNC(=O)c1ccco1	-6	.	.	.	.	.	.	.
COc1ccc(/C=N/Nc2nccnc2Cl)cc1	4	6	-31	3	23	36*	-38	5
CCn1c(C)c(C)c2cc(C(=O)NC3CCCCCC3)ccc21	-2	20	.	.	7	8	.	.
O=C(NC(=S)Nc1ccc(S(=O)(=O)Nc2ncccn2)cc1)c1ccc(Br)cc1	-2	24	6	8	8	-11	.	.
C=CCc1c(C)nc(-c2ccccc2)nc1N/N=C(\C)c1ccc(N)cc1	9	-10	4	-3	10	52*	14	-3
O=C(O)C(c1ccccc1)N1C(=O)/C(=C\c2ccc(O)c(O)c2)SC1=S (centres undefined)	18	34	.	.	15	49*	28*	-2
COc1ccc(/C=N/Nc2ncnc(Cl)c2N)cc1OC	-7	0	3	0	12	35*	-45	2
CN1C(=O)c2c(sc3c2CCCC3)NC1c1ccccc1O (centres undefined)	-1	17	0	-13	9	34*	-24	-1
COc1ccccc1NC1=C(N2CCCCC2)C(=O)c2ccccc2C1=O	-6	15	-2	33	40	-6	.	.
COc1ccc(-n2c(O)c(/C=N/Nc3nc(C)cc(C)n3)c3ccccc3c2=O)cc1OC	-1	28	8	2	14	34*	-7	0
Oc1ccccc1N1CCN(c2ccc3ccccc3n2)CC1	3	17	.	.	-16	21	.	.
CN(CC(=O)NCc1ccccc1F)S(=O)(=O)c1ccc(Cl)cc1	-4	23	.	.	12	1	.	.
O=C1NCC(c2ccccc2)C1C(=O)N/N=C\c1ccc(-c2cccc(Cl)c2Cl)o1 (centres undefined)	6	10	4	-7	-8	3	.	.
CCCc1nc2nc(C)c(NS(=O)(=O)c3ccc(C4CCCCC4)cc3)c(=O)n2[nH]1	-6	28	.	.	14	-2	.	.
CCN=c1scc(C)n1/N=C/c1ccc(O)c(O)c1O	7	-1	7	36	26	46*	24	8
CN1CCc2c(sc(/N=C/c3cc(Cl)ccc3O)c2C#N)C1	8	-12	5	.	13	5	.	.
Cc1cc(NC(=O)c2ccccc2C)ccc1NC(=O)c1ccccc1Cl	0	-13	.	.	-8	3	.	.
O=C(Cc1ccccc1)Nc1nc(=O)c2ccccc2s1	12	-133	5	5	-15	40*	-53	-11
OCC[C@@H]1C[C@@H](O)[C@H](O)[C@@]2(Cc3ccccc3CCO2)O1	-9	10	.	.	1	-1	.	.
